# Assay outcomes (PubChem BioAssay)
# Compounds with a hit are over-represented: about 32% of the library has one in this group of screens.
# PostGolgi ctrl – inhibits growth of the yeast control strain | efflux-deficient yeast background strain, growth absorbance A615, 16 h | inhibition, % at 10 µM | actives 5% (n = 98,000)
# PostGolgi yeast – growth inhibition of a yeast mutant, post-Golgi transport screen; actives 0.9% (n = 98,000); post-Golgi transport phenotypic cell assay; inhibition, % at 10 µM; AID 739;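 note: yeast cells grown in 1536-well plates; yeast grown about 18 h at 30C before absorbance read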
# CYP2C19 inh – human CYP2C19 inhibition. inhibition, % at 5 µM. AID 778. CYP2C19 Supersomes, luciferin-H EGE luminescence, 30 min. actives 21% (n = 96,000);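 active = CYP2C19 inhibition above a set limit at 5 µM in the primary screen, cut at about 50% in these data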;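 note: plate controls were negative control wells for no effect and 2.5 mM tranylcypromine positive control for full effect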
# Target sequence (P33261 whole entry, looked up): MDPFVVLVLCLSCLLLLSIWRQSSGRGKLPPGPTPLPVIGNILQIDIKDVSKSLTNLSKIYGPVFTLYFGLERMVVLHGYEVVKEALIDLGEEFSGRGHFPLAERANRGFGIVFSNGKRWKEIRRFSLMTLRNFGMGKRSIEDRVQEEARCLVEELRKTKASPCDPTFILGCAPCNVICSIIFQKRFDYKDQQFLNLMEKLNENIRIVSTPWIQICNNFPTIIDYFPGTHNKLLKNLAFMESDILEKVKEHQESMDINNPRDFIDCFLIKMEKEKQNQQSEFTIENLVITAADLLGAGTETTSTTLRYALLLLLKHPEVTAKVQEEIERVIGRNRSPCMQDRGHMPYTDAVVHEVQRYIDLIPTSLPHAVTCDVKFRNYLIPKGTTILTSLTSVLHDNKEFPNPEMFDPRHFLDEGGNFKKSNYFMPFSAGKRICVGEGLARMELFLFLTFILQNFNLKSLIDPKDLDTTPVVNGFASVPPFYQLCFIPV
# CYP2C9 activ – activators of human CYP2C9. AID 1024. activation factor at 5 µM. recombinant CYP2C9, luciferin-H conversion, luminescence; active compounds read high; factor 1 = untreated enzyme, 0 = blocked. P11712. actives 1.4% (n = 96,000);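 active = activation factor of 2 or more for CYP2C9 at a 5 µM dose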;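 note: 0 = sulfaphenazole-blocked wells and 1 = vehicle-only wells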
# CYP2C19 activ – activators of human cytochrome P450 2C19; P33261; recombinant CYP2C19, luciferin-H EGE luminescence; active compounds read high; 0 = fully inhibited enzyme, 1 = untreated enzyme; activation factor at 5 µM; AID 1025; 96,000 tested, under 10 active;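 active = activation factor of at least 2 at 5 µM in the primary screen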;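 note: 0 = wells with 2.5 mM tranylcypromine and 1 = vehicle-only wells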
# CYP2C9 inh – blocks human cytochrome P450 2C9. inhibition, % at 5 µM. actives 20% (n = 96,000). CYP2C9 Supersomes, luciferin-H conversion, luminescence;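 active = blocking of liver enzyme CYP2C9 beyond about 50% at 5 µM, limit read from the data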
# An asterisk follows results filed as active; . = no result given. Cut-off read from the data, not from the text of the source, unless noted: active = inhibition above about 30%; inactive = the rest.
SMILES,PostGolgi ctrl,PostGolgi yeast,CYP2C19 inh,CYP2C9 activ,CYP2C19 activ,CYP2C9 inh
COC(=O)c1cc(Br)c(=O)n(-c2ccc(F)cc2)c1,2,2,89*,0.9,0.1,15
COc1cc2ccccc2cc1C(=O)O,0,-5,21,0.2,0.8,82*
Cc1cc(N2CCN(C(=O)OC(C)(C)C)CC2)n2ncnc2n1,-8,10,-6,1.1,1.1,-11
O=C1CSC(c2cn(-c3ccccc3)nc2-c2ccccc2)N1Cc1ccco1 (stereo not given),53*,4,86*,0,0.1,96*
CCNc1nc(NC(C)C)nc(Oc2ccc(/C=N/O)cc2)n1,11,0,5,0.3,0.9,69*
CCOC(=O)N1CCN(CC(=O)Nc2c(C(=O)OC)[nH]c3cccc(Cl)c23)CC1,11,-4,27,0.7,0.7,27
COc1ccccc1CNC(=O)c1ccc(S(=O)(=O)N2CCCC2)cc1,17,3,4,0.5,1,47
c1ccc(N=P(c2nc3ccccc3o2)(N2CCOCC2)N2CCOCC2)cc1,-6,-6,-6,1.1,1.1,-12
COc1ccccc1N1C(=O)c2ccccc2NC1c1ccncc1 (stereo not given),6,-7,39,0.4,0.6,56*
CCOc1ccc(N(CC(=O)NCC2CCCO2)S(=O)(=O)c2ccc(OC)c(OC)c2)cc1 (stereo not given),1,10,.,.,.,.
CC(C)Cn1c(CN(C)Cc2ccccc2)nc2c1c(=O)n(C)c(=O)n2C,5,1,12,0.2,0.9,81*
COc1cccc(C2CC(c3cccc(Br)c3)n3ncnc3N2)c1 (stereo not given),5,2,64*,0.6,0.4,37
N#Cc1c(NC(=O)CSc2ncn[nH]2)sc2c1CCCCC2,26,-8,15,0.3,0.8,71*
N=C1C(c2ccc(Br)cc2)=C(O)C2CCc3ccccc3N12 (stereo not given),6,-11,50*,0.7,0.5,27
CCOc1cc(N2CCOCC2)c(OCC)cc1NC(=O)Cc1cn2ccsc2n1,-9,7,19,0.7,0.8,30
COc1ccc(OC)c(Nc2nc(-c3sc(NC(=O)CC(C)C)nc3C)cs2)c1,1,14,28,0.2,0.7,78*
Cc1cc(C(C)(C)C)nc2[nH]n(-c3ccccc3)c(=O)c12,19,-4,40,0.6,0.6,42
COCCCNC(=O)COc1ccc(-c2nccc(-c3ccccn3)n2)cc1,2,16,37,0.6,0.6,40
O=C(COC(=O)C1CCCN1C(=O)c1cccs1)Nc1ccc2c(c1)OCO2 (stereo not given),1,-5,31,0.5,0.7,46
CSc1ccccc1NC(=O)CN(C1CCCCC1)S(C)(=O)=O,4,0,93*,0.1,0.1,90*
c1ccc(-c2ccc(-c3cn4c(n3)CCC4)cc2)cc1,33*,0,10,1,0.9,-4
CCC(NC(=S)NCc1ccccc1)C(=O)O (stereo not given),-4,2,54*,0.9,0.5,12
Cc1nc(-c2ccccc2)cc(N2CCCC2)n1,-5,1,51*,0.7,0.5,30
CCCn1c(C2CC(=O)N(c3cc(OC)ccc3OC)C2)nc2ccccc21 (stereo not given),8,-4,23,0.6,0.8,35
COc1cccc(Nc2nc(-c3sc(N)nc3C)cs2)c1,9,3,59*,0.3,0.4,74*
SMILES,PostGolgi ctrl,PostGolgi yeast,CYP2C19 inh,CYP2C9 activ,CYP2C19 activ,CYP2C9 inh
Cc1nc(SC2CCOC2=O)c2c(C)c(C)sc2n1 (stereo not given),36*,9,17,1.5,0.8,-51
CCOC(=O)N1CCN(c2nc3ccccc3nc2C(C#N)C(=O)NCCc2ccccc2)CC1 (stereo not given),0,7,65*,0.3,0.3,73*
CSc1nnc2c3ccccc3c3ccccc3c2n1,-1,-3,28,1,0.7,0
Cc1ccc(CC2CC(=O)N(c3ccncc3)C2=O)cc1 (stereo not given),22,6,94*,0.4,0.1,57*
CC(C)CC(=O)Nc1nnn(C)n1,2,2,15,1.1,0.8,-6
Cc1cccc(N2C(=O)CC(N(O)c3ccccc3)C2=O)c1 (stereo not given),9,0,41,1.4,0.6,-38
CCOC(=O)c1c(-c2ccc(C)o2)csc1NC(=S)NC(=O)N(C)C,12,10,18,0.5,0.8,53*
